Inconclusive results are not listed. Calls of active or inactive are those of the source. How the source made its calls: active means hit-call score of the fitted dose curve at least 0.9, where 1 is the maximum; inconclusive means response in the unintended direction; inactive means score below 0.9.
Assay: ACEA_ER_AUC_viability: ACEA Biosciences xCELLigence Real-Time Cell Analysis on Estrogen Receptor Agonism for Viability (AID 2283782);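 further: continuous compound exposure with impedance area under curve over 80 h; hit means loss of impedance signal meaning reduced cell growth or viability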
Procedure, shortened: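 T-47D; phenol red-free RPMI1640 + 10% CS-FBS; 8 conc., 1:4 serial, max 100 uM final, ≤0.5% DMSO; n = 2; continuous exposure; impedance monitored to 80 h post-dose; AUC vs DMSO.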

| SMILES | outcome | AC50 |
| --- | --- | --- |
| CCOc1ccc(NC(=O)CC(C)=O)cc1 | inactive | – |
| CC(C)CCOC(=O)c1ccccc1 | inactive | – |
| CCc1ncc(C)[nH]1 | inactive | – |
| CCC(C)=O | inactive | – |
| Cc1ccc(N)c(S(=O)(=O)O)c1 | inactive | – |
| CCCCCCCC(=O)OCCCCCC | inactive | – |
| COc1ccc(N)c([N+](=O)[O-])c1 | inactive | – |
| C=CCCC(=O)/C=C/C1C(C)=CCCC1(C)C (stereo not drawn) | – | 68.8 µM (active) |
| COCCOCCOCCO | inactive | – |
| CCCCCCC(=O)c1ccccc1 | inactive | – |
| CC(=O)O[C@@H]1C[C@@H]2CC[C@@]1(C)C2(C)C | inactive | – |
| CCOc1ccccc1O | inactive | – |
| C=C(C)C(=O)OCCOCCOCCOC(=O)C(=C)C | inactive | – |
| COS(=O)(=O)O | inactive | – |
| COc1cccc(OC)c1O | inactive | – |
| Brc1ccc(Br)c(Br)c1 | – | 34.9 µM (active) |
| CC(=O)C1(C)CC2=C(CCCC2(C)C)CC1C (stereo not drawn) | – | 50 µM (active) |
| CS(=O)(=O)c1ccc(Cl)cc1 | inactive | – |
| O=C(O)c1cccnc1C(=O)O | inactive | – |

| SMILES | outcome | AC50 |
| --- | --- | --- |
| CC(C)OCCO | inactive | – |
| Oc1c(Cl)cc(Cl)c(Cl)c1Cc1c(O)c(Cl)cc(Cl)c1Cl | – | 5.27 µM (active) |
| COc1ccc(N=Nc2cc(C)c(N=Nc3ccc(S(=O)(=O)O)cc3)cc2OC)cc1 | inactive | – |
| CC1C2CC(CC2C2CCCC(O)C2)C1(C)C (stereo not drawn) | – | 84.8 µM (active) |
| O=CN1CCOCC1 | inactive | – |
| CC(C)(N=C=O)c1cccc(C(C)(C)N=C=O)c1 | – | 33.1 µM (active) |
| C=Cc1ccc(C)cc1 | inactive | – |
| C=C(CC(=O)O)C(=O)O | inactive | – |
| C=CC(=O)OCCC#N | – | 66.7 µM (active) |
| CC(=O)OCCCc1ccccc1 | inactive | – |
| Cc1ccc(OC(=O)c2ccccc2O)cc1 | – | 50 µM (active) |
| CCCCCCCCc1ccc(S(=O)(=O)O)cc1 | inactive | – |
| CC(C)NCC(O)COc1ccc(CC(N)=O)cc1 (stereo not drawn) | inactive | – |
| OCCc1ccccc1 | inactive | – |
| C=CCCCCCCCCCC | inactive | – |
| CC1(C)COCN1 | – | 32.1 µM (active) |
| CCCCCCCCCCCC(=O)OCC(O)CO (stereo not drawn) | – | 50 µM (active) |
| CCCCCc1ccco1 | – | 35 µM (active) |
| CCCCCCC(O)CCCCCCCCCCC(=O)O (stereo not drawn) | inactive | – |

— PubChem BioAssay (EPA / NIEHS)
